Screening data: PubChem, several laboratories
sEH activator – increases human soluble epoxide hydrolase activity; actives 0.04% (n = 91,000); purified human sEH enzymatic activity, activator screen; activation, % at 2 µM; P34913; in the data active means activation above about 37%
CYP2C9 inhib – blocks human cytochrome P450 2C9; P11712; CYP2C9 Supersomes, luciferin-H conversion, luminescence; inhibition, % at 5 µM; actives 20% (n = 96,000);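 active means blocking of liver enzyme CYP2C9 beyond about 50% at 5 µM, limit read from the data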
CYP2C9 act – increases human cytochrome P450 2C9 activity. P11712. recombinant CYP2C9, luciferin-H conversion, luminescence; stronger effect = higher value; factor 1 = untreated enzyme, 0 = blocked. activation factor at 5 µM. actives 1.4% (n = 96,000). AID 1024;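 active means activation factor of 2 or more for CYP2C9 at a 5 µM dose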;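 further: 0 = sulfaphenazole-blocked wells and 1 = vehicle-only wells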
CYP2C19 act – activators of human cytochrome P450 2C19. P33261. recombinant CYP2C19, luciferin-H EGE luminescence; stronger effect = higher value; 0 = fully inhibited enzyme, 1 = untreated enzyme. activation factor at 5 µM. 96,000 tested, under 10 active. AID 1025;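 active means activation factor of at least 2 at 5 µM in the primary screen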;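 further: 0 = wells with 2.5 mM tranylcypromine and 1 = vehicle-only wells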
Target sequence (P33261 whole entry, looked up): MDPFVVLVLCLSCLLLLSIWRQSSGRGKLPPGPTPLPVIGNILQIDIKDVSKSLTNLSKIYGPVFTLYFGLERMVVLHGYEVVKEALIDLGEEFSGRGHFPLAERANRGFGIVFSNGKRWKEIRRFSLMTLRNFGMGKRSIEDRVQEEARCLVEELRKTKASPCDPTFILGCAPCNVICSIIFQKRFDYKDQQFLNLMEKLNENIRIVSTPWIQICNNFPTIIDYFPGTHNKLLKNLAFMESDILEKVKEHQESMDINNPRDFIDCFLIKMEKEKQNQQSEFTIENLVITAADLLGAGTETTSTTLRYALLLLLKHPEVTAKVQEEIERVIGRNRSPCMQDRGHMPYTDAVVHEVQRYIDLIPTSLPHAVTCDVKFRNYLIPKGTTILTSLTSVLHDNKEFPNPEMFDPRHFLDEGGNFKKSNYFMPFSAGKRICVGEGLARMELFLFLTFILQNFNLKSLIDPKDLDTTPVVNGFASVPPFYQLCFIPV
CYP2C19 inh – human CYP2C19 inhibition; P33261; CYP2C19 Supersomes, luciferin-H EGE luminescence, 30 min; inhibition, % at 5 µM; actives 21% (n = 96,000);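 active means CYP2C19 inhibition above a set limit at 5 µM in the primary screen, cut at about 50% in these data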;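 further: plate controls were negative control wells for no effect and 2.5 mM tranylcypromine positive control for full effect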
sEH inhibitor – blocks human soluble epoxide hydrolase activity; AID 707; recombinant human sEH enzymatic activity assay; actives 0.34% (n = 91,000); P34913; inhibition, % at 2 µM; in the data active means inhibition above about 80%
* hit, by the source's call; nt = not tested or not shown. Most compounds without a hit are left out; they make up all but 27% or so of the library.

SMILES	sEH activator	CYP2C9 inhib	CYP2C9 act	CYP2C19 act	CYP2C19 inh	sEH inhibitor
Cc1cccc(SCc2noc(C(=O)NC(C)C)c2C(=O)O)c1	5	55*	0.4	0.9	13	1
COc1ccc(NC(=O)CCSc2nnc(C)s2)cc1	-6	-27	1.3	1.1	-12	8
COCCNC(=O)CCSCc1ccccc1F	nt	7	0.9	0.6	37	nt
Cc1cccc(C2NC(=O)c3c(sc(C)c3C)N2)c1O (stereo unspecified)	6	-59	1.6	1.1	-5	-4
O=C(CNC(=O)c1ccco1)OCc1ccc(Cl)cc1	-4	19	0.8	0.2	82*	1
CCn1c(CCNC(=O)c2cccs2)nnc1SCC(=O)Nc1nc(-c2ccccc2)cs1	-12	nt	nt	nt	nt	12
O=C1CC(c2ccc(F)cc2)Sc2ccccc2N1 (stereo unspecified)	-1	nt	nt	nt	nt	2
CCn1ccc(C(=O)Nc2ccc(S(=O)(=O)Nc3ccccc3OC)cc2)n1	14	82*	0.2	0.2	81*	-12
COc1ccc(C)cc1NC(=O)c1cnc2sccn2c1=O	nt	-9	1.1	1	4	nt
CC(=O)Nc1cccc2c1OCCO2	-5	0	1	1	0	4
CC(=O)Nc1ccc(C(=O)CSc2nnnn2C(C)C)cc1	nt	27	0.7	0.5	48	nt
O=C(CN1C(=O)NC2(CCCCCCC2)C1=O)NCc1ccc2c(c1)OCO2	5	23	0.8	1	5	-4
CCOc1ccc(NS(=O)(=O)c2ccc(SC)cc2)cc1	4	nt	nt	nt	nt	-4
CCOc1ccc(NC(=O)Cn2nnc(C(=O)NCCc3ccc(OC)c(OC)c3)c2N)cc1	5	79*	0.2	0.7	32	-4
CCS(=O)(=O)N1CCC(C(=O)NCc2cc(OC)ccc2OC)CC1	-3	-78	1.8	0.9	13	0
COc1ccccc1N1CCN(S(=O)(=O)c2ccc(F)cc2)CC1	-43	82*	0.2	0.1	91*	44
CC(=O)Oc1ccc2ccccc2c1C(NC(=O)Cc1ccccc1)c1ccc(Cl)cc1 (stereo unspecified)	10	63*	0.4	0.5	48	-7
CCN(CC)CCNC(=O)c1ccc(CS(=O)(=O)c2ccc(Br)cc2)o1	11	nt	nt	nt	nt	-11
Cc1c(C(=O)NCc2ccccc2)c(-c2ccccc2)nn1-c1ccccc1	-6	34	0.7	0.6	43	8
CC1CCCC(C)N1CCNC(=O)C1CCN(S(=O)(=O)N2CCCCC2)CC1 (stereo unspecified)	-4	-6	1.1	0.9	6	3
CCOC(=O)c1sc(NC(=O)C2CCCO2)c(C(=O)OCC)c1C (stereo unspecified)	nt	17	0.8	0.9	6	nt
Cc1c(C(=O)NCC2COc3ccccc3O2)oc2ccc(S(=O)(=O)N3CC(C)CC(C)C3)cc12 (stereo unspecified)	-2	43	0.6	0.8	15	4
Cc1[nH]c2ccc(-c3nnc(SCC(=O)c4ccc(F)cc4)o3)cc2c1C	4	29	0.7	0.8	23	-3
Cc1ccc(S(=O)(=O)NCc2ccc(C(=O)NCCCN3CCN(C)CC3)cc2)cc1	nt	4	1	1	-2	nt
COCCN1C(=O)c2oc3ccccc3c(=O)c2C1c1cccc(O)c1 (stereo unspecified)	10	43	0.6	0.4	55*	-11
SMILES	sEH activator	CYP2C9 inhib	CYP2C9 act	CYP2C19 act	CYP2C19 inh	sEH inhibitor
O=C(NC1CCSC1=O)c1cccc(C(=O)NC2CCSC2=O)c1 (stereo unspecified)	-4	5	0.9	0.9	6	1
O=C(c1ccco1)N1C(=O)c2cccc3cccc1c23	4	-276	3.8*	0.9	14	1
CC1CCc2nn(CC(=O)NCc3ccc(F)cc3)cc2C1 (stereo unspecified)	1	47	0.5	0.1	90*	-1
CC1=C(C#N)C2C(/C1=N/O)C2(C)C (stereo unspecified)	7	20	0.8	0.8	24	-7
CCOC(=O)c1cnc(-n2nc(C)cc2C)nc1NCCc1ccccc1	-7	92*	0.1	0.2	83*	4
CCn1c(SCC(=O)c2ccc(O)c(O)c2)nnc1-c1ccccc1	4	24	0.8	0	98*	-4
C=CCN=C(NC#N)SCC(=O)c1cccc(OC)c1	12	-26	1.3	0.1	95*	-8
CCOC(=O)CCn1nc(-c2ccc(Cl)cc2)cc1N	6	38	0.6	0.2	79*	-5
COC(=O)c1sc(S(=O)(=O)NCc2cccs2)c(C(=O)OC)c1C	-3	82*	0.2	0.1	89*	6
Cc1c(Cl)c(C(F)(F)F)nn1CC(=O)N1CCSCC1	11	nt	nt	nt	nt	-11
